Out of some 2,300 compounds screened, about 330 (14%) showed activity.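 The calls were made as follows: active = median modified Z-score above 1.96; inactive = 1.96 or below.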 Not all results are given here.

The source of these data is the supplement of paper PMC10498489.

The assay deals with HepG2 Srxn1-GFP reporter cells (+30 nM CDDO-Me). Description: Srxn1-GFP intensity median modified Z-score relative to plate median; higher = stronger NRF2 / oxidative stress reporter activation, active = hit call of the paper. To be noted: 10 µM; exposure time: 24h. A digest of the protocol: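 Compound at 10 μM was applied with an NRF2 activator at 30 nM to HepG2 Srxn1-GFP BAC reporter cells for 24 h, in DMSO at no more than 0.1%, using three replicate 96-well plates seeded at 20,000 cells per well. Fixed, Hoechst-stained cells were imaged confocally and cytoplasmic GFP was scored for each cell, with images under 100 cells left out. The figure reported is the replicate median of the per-plate modified Z-score of GFP intensity. Scaling relied on 1.4826 × median absolute deviation.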
As for `C[C@H](CCC(=O)NCC(=O)O)[C@H]1CCC2C3C(C[C@H](O)[C@@]21C)[C@@]1(C)CC[C@@H](O)CC1C[C@H]3O` (stereo not given in full) [euspeclibcmpd1671], the “Srxn1-GFP intensity median modified Z-score” value is -0.257 (inactive).

For `CC1(C)OC(=O)NC1=O` [euspeclibcmpd99], the “Srxn1-GFP intensity median modified Z-score” value is 0.00531 (inactive).

For `CC(=O)Nc1cc2ccccc2oc1=O` [euspeclibcmpd1797], the “Srxn1-GFP intensity median modified Z-score” value is 0.241 (inactive).

As for `CC1C(=NO)C[C@@H]2C[C@H]1C2(C)C` (stereo partly drawn) [euspeclibcmpd1398], the “Srxn1-GFP intensity median modified Z-score” value is -0.67 (inactive).

Consider `Cc1ccc(Cl)c2cccnc12`, for which the “Srxn1-GFP intensity median modified Z-score” value was 1.45 (inactive).

As to `N=c1[nH]nc(-c2cccc(Cl)c2Cl)c(=N)[nH]1` [euspeclibcmpd829], the “Srxn1-GFP intensity median modified Z-score” value is -0.0242 (inactive).

`CO[C@@H]1[C@@H](O[C@@H]2O[C@H](C)[C@@H](O[C@H]3C[C@@](C)(O)[C@H](O)[C@H](C)O3)[C@H](N(C)C)[C@H]2O)[C@@H](CC=O)C[C@@H](C)[C@@H](O[C@H]2CC[C@H](N(C)C)[C@@H](C)O2)/C=C/C=C/C[C@H](C)OC(=O)C[C@H]1O` [euspeclibcmpd581]: the “Srxn1-GFP intensity median modified Z-score” value is 0.0936 (inactive).

Turning to `N=c1[nH]c(=O)c2ncn(COC(CO)CO)c2[nH]1` [euspeclibcmpd487], the “Srxn1-GFP intensity median modified Z-score” value is 0.251 (inactive).

As for `CC(CCC(=O)O)C1CCC2C3CCC4CC(O)CCC4(C)C3CC(=O)C12C` (stereo not given), the “Srxn1-GFP intensity median modified Z-score” value is 0.291 (inactive).

In the case of `C=C(C)[C@@H]1CC[C@]2(C(=O)O)CC[C@]3(C)[C@H](CCC4[C@@]5(C)CC[C@H](O)C(C)(C)C5CC[C@]43C)[C@@H]12` (stereo not given in full) [euspeclibcmpd1473], the “Srxn1-GFP intensity median modified Z-score” value was -0.366 (inactive).

`CSc1nc2cc(Cl)c(Oc3cccc(Cl)c3Cl)cc2[nH]1` [euspeclibcmpd1225]: the “Srxn1-GFP intensity median modified Z-score” value was 4.92 (active).

Consider `O=C1OC(CN2CCOCC2)CN1/N=C/c1ccc([N+](=O)[O-])o1` (stereo not given) [euspeclibcmpd1273], for which the “Srxn1-GFP intensity median modified Z-score” value is 0.605 (inactive).

For `CC(=O)OCC(=O)[C@@]1(O)[C@H](C)CC2C3CC=C4CC(=O)C=C[C@]4(C)[C@@]3(F)[C@@H](O)C[C@@]21C` (stereo partly drawn) [euspeclibcmpd2125], the “Srxn1-GFP intensity median modified Z-score” value was -0.395 (inactive).

Consider `CCC(C)CCCCC(=O)NC(CCN)C(=O)NC(C(=O)NC(CCN)C(=O)NC1CCNC(=O)C(C(C)O)NC(=O)C(CCN)NC(=O)C(CCN)NC(=O)C(CC(C)C)NC(=O)C(Cc2ccccc2)NC(=O)C(CCN)NC1=O)C(C)O` (stereo not given) [euspeclibcmpd239], for which the “Srxn1-GFP intensity median modified Z-score” value is 0.328 (inactive).

With `CCCCC(CC)CN=C(N)N=C(N)NCCCCCCN=C(N)N=C(N)NCC(CC)CCCC` (stereo not given) [euspeclibcmpd2037], the “Srxn1-GFP intensity median modified Z-score” value was 0.191 (inactive).

Regarding `C=C(C)[C@H]1C=CC(C(=O)O)CC1` (stereo not given in full) [euspeclibcmpd1451], the “Srxn1-GFP intensity median modified Z-score” value is -0.188 (inactive).

With `Cc1ccc(N2CC(C(=O)NCCCn3ccnc3)CC2=O)c(F)c1` (stereo not given), the “Srxn1-GFP intensity median modified Z-score” value is 1.07 (inactive).

On to `N=c1[nH]cnc2c1ncn2C1O[C@H](COP(=O)(O)O)[C@@H](O)[C@H]1O` (stereo partly drawn) [euspeclibcmpd330], for which the “Srxn1-GFP intensity median modified Z-score” value is -0.321 (inactive).

For `CC1=C(CCC(=O)O)c2cc3nc(cc4[nH]c(cc5[nH]c(cc1n2)c(C)c5C(C)O)c(C)c4C(C)O)C(C)=C3CCC(=O)O` (stereo not given) [euspeclibcmpd1687], the “Srxn1-GFP intensity median modified Z-score” value is 8.82 (active).

Take `CC(=O)O[C@H]1C[C@@H](OC(C)=O)C(C)(C)C2CC(=O)[C@]3(C)C(CC[C@@]4(C)[C@H](c5ccoc5)OC(=O)C5O[C@]543)[C@]21C` (stereo not given in full) [euspeclibcmpd1589]: the “Srxn1-GFP intensity median modified Z-score” value is 0.448 (inactive).

Regarding `CCOc1cc(CC(=O)N[C@@H](CC(C)C)c2ccccc2N2CCCCC2)ccc1C(=O)O` [euspeclibcmpd908], the “Srxn1-GFP intensity median modified Z-score” value was 0.187 (inactive).

For `O=C(O)c1ccccc1C(=O)Nc1ccc(S(=O)(=O)N=c2[nH]ccs2)cc1` [euspeclibcmpd427], the “Srxn1-GFP intensity median modified Z-score” value is 0.584 (inactive).

As to `CNC(CC(=O)O)C(=O)O` (stereo not given) [euspeclibcmpd1746], the “Srxn1-GFP intensity median modified Z-score” value is -0.42 (inactive).

Take `CC(=O)OC1C[C@@]2(C)C(C[C@@H](O)C3[C@]2(C)CC[C@H]2[C@H](C)[C@H](O)CC[C@]32C)C1=C(CCC=C(C)C)C(=O)O` (stereo not given in full) [euspeclibcmpd136]: the “Srxn1-GFP intensity median modified Z-score” value was -0.739 (inactive).

`C=C[C@](C)(O)CCC=C(C)C` [euspeclibcmpd1465]: the “Srxn1-GFP intensity median modified Z-score” value is -0.00229 (inactive).

For the compound `CC1C/C=C/C=C/C=C/C=C/C(O[C@@H]2O[C@H](C)[C@@H](O)[C@H](N)[C@@H]2O)CC2OC(O)(CC(O)CC3OC3/C=C/C(=O)O1)CC(O)C2C(=O)O` (stereo not given in full) [euspeclibcmpd858], the “Srxn1-GFP intensity median modified Z-score” value is -0.525 (inactive).

Turning to `O=C(O)C1O[C@@H](Oc2cc3oc(-c4ccccc4)cc(=O)c3c(O)c2O)[C@H](O)[C@@H](O)[C@@H]1O` (stereo not given in full) [euspeclibcmpd2123], the “Srxn1-GFP intensity median modified Z-score” value is -0.648 (inactive).

Regarding `N=c1[nH]c(=N)c2nc(CNc3ccc(C(=O)NC(CCC(=O)O)C(=O)O)cc3)cnc2[nH]1` (stereo not drawn) [euspeclibcmpd911], the “Srxn1-GFP intensity median modified Z-score” value was 10 (active).

On to `O=C(N/N=C/c1ccc([N+](=O)[O-])o1)c1ccc(Br)cc1`, for which the “Srxn1-GFP intensity median modified Z-score” value is 4.87 (active).

For the compound `CC(=O)OC1CCC2(C)C3CC(=O)C4(C)C(CC5OC6(CCC(C)CO6)[C@@H](C)C54)C3CC[C@H]2C1` (stereo not given in full) [euspeclibcmpd1545], the “Srxn1-GFP intensity median modified Z-score” value was -0.224 (inactive).

With `CCOC(=O)OC(C)OC1=C(C(=O)N=c2cccc[nH]2)N(C)S(=O)(=O)c2ccccc21` (stereo not given) [euspeclibcmpd1195], the “Srxn1-GFP intensity median modified Z-score” value is 0.103 (inactive).

Turning to `C[n+]1cccc(C(=O)O)c1` [euspeclibcmpd1706], the “Srxn1-GFP intensity median modified Z-score” value was -0.33 (inactive).

For `CC(=O)OCC[C@H](C)CCC=C(C)C` [euspeclibcmpd1610], the “Srxn1-GFP intensity median modified Z-score” value is 1.13 (inactive).

As to `CCCCCCCCCCCCCCCC[N+](C)(C)C` [euspeclibcmpd1124], the “Srxn1-GFP intensity median modified Z-score” value was 7.69 (active).

For `CCCCOc1cc(C(=O)NCCN(CC)CC)c2ccccc2n1` [euspeclibcmpd89], the “Srxn1-GFP intensity median modified Z-score” value was 0.582 (inactive).

For the compound `COc1cccc2c(O)c3c(O)c4c(c(O)c3c(O)c12)=C(O[C@H]1C[C@H](N)[C@H](O)[C@H](C)O1)C[C@](O)(C(C)=O)C=4` [euspeclibcmpd83], the “Srxn1-GFP intensity median modified Z-score” value is 0.648 (inactive).

Regarding `C=C[C@@]1(C)CC(=O)[C@@]2(O)[C@](C)(O1)[C@@H](OC(C)=O)[C@@H](O)C1C(C)(C)CC[C@H](O)[C@@]12C` (stereo not given in full) [euspeclibcmpd604], the “Srxn1-GFP intensity median modified Z-score” value was -1.15 (inactive).

`COC(=O)/C(=C1\OC(=O)C(c2ccccc2)C1=O)c1ccccc1` (stereo not given) [euspeclibcmpd1487]: the “Srxn1-GFP intensity median modified Z-score” value is 1.05 (inactive).

On to `C[C@H](CC(=O)C1OC1(C)C)[C@@H]1C(=O)C[C@@]2(C)C3=CCC4C(C)(C)[C@@H](O[C@@H]5OC[C@@H](O)[C@H](O)[C@H]5O)CC[C@@]45C[C@@]35[C@@H](O)C[C@]12C` (stereo not given in full) [euspeclibcmpd2331], for which the “Srxn1-GFP intensity median modified Z-score” value is 0.374 (inactive).

Turning to `CCCCCCCCCCCCCCCC(=O)O[C@@H]1[C@@H](O)[C@@H](O)[C@H]([C@H](NC(=O)C2C[C@@H](CCC)CN2C)[C@H](C)Cl)O[C@@H]1SC` (stereo not given in full) [euspeclibcmpd1310], the “Srxn1-GFP intensity median modified Z-score” value is 0.0886 (inactive).

Regarding `CCN(CC)C(=O)C(C#N)=Cc1cc(O)c(O)c([N+](=O)[O-])c1` [euspeclibcmpd861], the “Srxn1-GFP intensity median modified Z-score” value is -0.942 (inactive).

For the compound `CC(=O)Oc1cccc(C)c1` [euspeclibcmpd1228], the “Srxn1-GFP intensity median modified Z-score” value is -0.455 (inactive).

With `O=C1CC(c2ccc(O)cc2)Oc2ccccc21` (stereo not drawn) [euspeclibcmpd2144], the “Srxn1-GFP intensity median modified Z-score” value was -0.183 (inactive).

In the case of `CC1(C)SC2C(NC(=O)C(N)c3ccccc3)C(=O)N2C1C(=O)O` (stereo not drawn) [euspeclibcmpd2081], the “Srxn1-GFP intensity median modified Z-score” value is -0.172 (inactive).

Consider `CCOc1ccc2[nH]c3cc(N)ccc3c(=N)c2c1` [euspeclibcmpd1203], for which the “Srxn1-GFP intensity median modified Z-score” value was 63.5 (active).

For the compound `CCC1OC(=O)C(C)C(=O)C(C)[C@@H](OC2O[C@H](C)C[C@H](N(C)C)[C@H]2O)[C@](C)(OC)CC(C)C(=O)C(C)[C@@H]2N(CCCCn3cnc(-c4cccnc4)c3)C(=O)O[C@]12C` (stereo not given in full) [euspeclibcmpd733], the “Srxn1-GFP intensity median modified Z-score” value was -0.17 (inactive).

On to `Oc1oc(O)c2c1C1CCC2O1` [euspeclibcmpd1748], for which the “Srxn1-GFP intensity median modified Z-score” value was 3 (active).

Consider `O=C1C(CO)OC(O)C(O)C1O` (stereo not given) [euspeclibcmpd526], for which the “Srxn1-GFP intensity median modified Z-score” value was -0.212 (inactive).

Take `CC(=O)OCC(=O)[C@@]1(O)CCC2C3CC=C4CC(=O)CC[C@]4(C)C3C(=O)C[C@@]21C` (stereo not given in full) [euspeclibcmpd74]: the “Srxn1-GFP intensity median modified Z-score” value was -0.793 (inactive).

With `COc1cc(Cc2c[nH]c(=N)[nH]c2=N)cc(OC)c1OC` [euspeclibcmpd310], the “Srxn1-GFP intensity median modified Z-score” value was 0.316 (inactive).

With `CCn1c2cc(=N)ccc-2c2ccc(N)cc2c1-c1ccccc1` [euspeclibcmpd1148], the “Srxn1-GFP intensity median modified Z-score” value is 4.33 (active).

For the compound `O=C(c1ccc(COc2ccc(Cl)cc2)cc1)N1CCN(Cc2ccc3c(c2)OCO3)CC1`, the “Srxn1-GFP intensity median modified Z-score” value was 1.17 (inactive).

Take `Cc1cc(=O)cc(O)o1` [euspeclibcmpd1585]: the “Srxn1-GFP intensity median modified Z-score” value is 0.226 (inactive).

On to `CNC[C@@H](O)c1ccc(O)c(O)c1` [euspeclibcmpd110], for which the “Srxn1-GFP intensity median modified Z-score” value is -0.782 (inactive).

For the compound `CC(C)n1c(C=CC(O)CC(O)CC(=O)O)c(-c2ccc(F)cc2)c2ccccc21` (stereo not given) [euspeclibcmpd1968], the “Srxn1-GFP intensity median modified Z-score” value was 3.35 (active).

As for `CCCCc1oc2ccccc2c1C(=O)c1cc(I)c(OCCN(CC)CC)c(I)c1` [euspeclibcmpd976], the “Srxn1-GFP intensity median modified Z-score” value is -0.752 (inactive).

Turning to `N=c1[nH]c(=O)c2c([nH]1)=NCC(CNc1ccc(C(=O)N[C@H](CCC(=O)O)C(=O)O)cc1)N=2` (stereo partly drawn) [euspeclibcmpd1474], the “Srxn1-GFP intensity median modified Z-score” value is 0.016 (inactive).

Take `OC[C@@H](O)[C@@H](O[C@@H]1O[C@H](CO)[C@@H](O)[C@H](O)[C@H]1O)[C@H](O)[C@@H](O)CO` [euspeclibcmpd2177]: the “Srxn1-GFP intensity median modified Z-score” value is -0.452 (inactive).

For the compound `O=C(O)c1ccccc1` [euspeclibcmpd2047], the “Srxn1-GFP intensity median modified Z-score” value is 0.122 (inactive).

Regarding `Cc1cccc(Nc2ccccc2C(=O)OCC#N)c1C`, the “Srxn1-GFP intensity median modified Z-score” value is 0.491 (inactive).
